Hits are enriched below; roughly 11% of the tested compounds scored in any of these assays.
NIH3T3 tox: cytotoxic compounds in NIH 3T3 cells; NIH 3T3 viability, CellTiter-Glo ATP luminescence, 48-72 h; Potency, µM (doses to about 96.7 µM), for inactives: top-dose activity change, negative = cytotoxicity, actives largely listed as inhibitors; hit rate 4.3% among 94,000; further: nearly all actives have a fitted effect of over 55% in size
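Cells were seeded at 400 per well, treated with pin-transferred compound, and kept 48 or 72 hr at 37 °C before CellTiter-Glo addition and luminescence imaging of cellular ATP.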
HEK293 tox: HEK 293 cell cytotoxicity; hit rate 6.6% among 94,000; AID 1345083; HEK 293 viability, ATP luminescence (CellTiter-Glo), 48-72 h; Potency, µM (top dose mostly 115 µM), for the others: at the top dose activity change, negative = cytotoxicity, hits mostly inhibitors; further: nearly all actives have a fitted effect of over 60% in size
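HEK 293 cells at 250 cells/well were exposed to compounds by pintool transfer for 48 or 72 hr at 37 degree Celsius, 5% CO2. Viability was read as ATP-coupled luminescence with CellTiter-Glo after 10 min at room temperature.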
Luciferase inh: inhibitors of firefly (Photinus pyralis) luciferase | P08659 | hit rate 2.5% among 76,000 | purified P. pyralis luciferase, luminescence, biochemical | Potency, µM (titrated, usually from 115 µM), usual class: inhibitors; further: nearly all actives have a fitted effect of over 65% in size
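Purified P. pyralis luciferase (10nM final) in 50mM Tris acetate pH 7.5, 10mM Mg acetate, 0.01% Tween-20, 0.05% BSA with 10uM D-luciferin and 10uM ATP. Compounds titrated qHTS. Luminescence imaged on CCD.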
hNpr1 antagonist: human Npr1 receptor antagonism. HEK293 hNpr1 GloSensor cGMP, ANP-stimulated luminescence. hit rate 1.6% among 76,000. Potency, µM (titrated, usually from 46.3 µM), for inactives: at the highest dose activity change, negative = inhibition, actives largely listed as inhibitors; calls by dose curve; further: nearly all actives have a fitted effect of over 60% in size
Target sequence (P16066 whole entry, looked up): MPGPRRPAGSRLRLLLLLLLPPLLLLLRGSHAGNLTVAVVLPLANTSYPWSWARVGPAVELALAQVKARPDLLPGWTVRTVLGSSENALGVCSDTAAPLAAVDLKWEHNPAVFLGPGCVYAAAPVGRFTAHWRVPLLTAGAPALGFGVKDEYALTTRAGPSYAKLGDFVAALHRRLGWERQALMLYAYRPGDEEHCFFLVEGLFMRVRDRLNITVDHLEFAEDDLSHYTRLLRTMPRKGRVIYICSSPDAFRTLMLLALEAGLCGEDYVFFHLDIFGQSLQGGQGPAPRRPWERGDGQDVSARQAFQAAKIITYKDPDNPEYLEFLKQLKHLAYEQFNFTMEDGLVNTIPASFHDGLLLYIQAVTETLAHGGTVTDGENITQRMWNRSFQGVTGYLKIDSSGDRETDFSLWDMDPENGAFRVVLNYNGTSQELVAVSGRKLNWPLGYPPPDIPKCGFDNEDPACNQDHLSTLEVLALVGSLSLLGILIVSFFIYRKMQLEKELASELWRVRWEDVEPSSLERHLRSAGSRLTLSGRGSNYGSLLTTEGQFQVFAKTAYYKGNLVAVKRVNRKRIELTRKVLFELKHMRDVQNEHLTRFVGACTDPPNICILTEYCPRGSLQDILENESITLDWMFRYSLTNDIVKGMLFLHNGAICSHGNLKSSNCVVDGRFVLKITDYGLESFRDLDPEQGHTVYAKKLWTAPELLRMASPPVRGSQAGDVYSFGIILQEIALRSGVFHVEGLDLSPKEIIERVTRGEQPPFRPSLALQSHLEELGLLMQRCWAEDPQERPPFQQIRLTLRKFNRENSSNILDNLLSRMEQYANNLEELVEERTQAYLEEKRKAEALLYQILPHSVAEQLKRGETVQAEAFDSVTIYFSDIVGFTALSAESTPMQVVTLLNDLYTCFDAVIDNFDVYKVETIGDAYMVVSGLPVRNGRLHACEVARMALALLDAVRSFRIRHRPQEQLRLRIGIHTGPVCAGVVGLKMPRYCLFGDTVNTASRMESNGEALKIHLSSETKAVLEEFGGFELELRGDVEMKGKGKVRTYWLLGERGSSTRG
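Compound pre-incubated 30 min at room temperature on GloSensor-loaded HEK293 cells stably carrying hNpr1 and the pGS-40F cGMP biosensor. Stimulation uses hNppA at 0.1 nM final; luminescence is taken at baseline and 20 min post-agonist.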
An asterisk follows results filed as active; i = inactive; ? = inconclusive; · = no result given; [ ] = remark or other dose. Unless noted, the call rests on the fitted dose curve; in most records, active means well fitted curve in the direction sought with a large enough effect; inconclusive means small, poorly fitted or top-dose-only effect, or another doubt; inactive means no such curve, though single readings can be large; an effect the other way counts as inactive or inconclusive. On the % scale 0 is the no-effect control and ±100 the full control effect; potency means the concentration at half of the fitted maximal effect.

SMILES	NIH3T3 tox	HEK293 tox	Luciferase inh	hNpr1 antagonist
CCN1c2cc(C(=O)Nc3ccc(Cl)cc3)ccc2C(=O)N2CCCC21 (centres undefined)	-3%	-27%	i	0%
c1ccc(-c2ccccc2Nc2cnc3ccc(-n4ccnc4)nn23)cc1	25µM*	32µM*	i	?
O=C(Nc1cccc(-c2nnc3n2CCCC3)c1)c1cnccn1	-11%	-1%	i	0%
Cc1ccc(-c2ccccc2CN2CCC(C(=O)N3CCOCC3)CC2)cc1Cl	?	79µM*	·	·
COc1cccc(-c2ccnc3nc(-c4cccs4)nn23)c1	?	?	16µM*	-14%
COc1ccc(-c2cn(C)c(=O)n3cc(COc4ccc(Cl)cc4)nc23)c(C)c1	10µM*	?	i	-1%[70.6 µM]
O=C(c1ccc(Cl)cc1)N1CCN(c2cc(-c3ccc(F)cc3)[nH]n2)CC1	35µM*	?	i	?
O=C1[C@@H]2C[C@@H](CN2Cc2ccccn2)Oc2ccccc2N1Cc1ccccc1	?	?	i	?
Cc1nc(C(F)(F)F)nc(N2CCOC(c3ccc(F)cc3)C2)c1C (centres undefined)	?	?	i	-24%
COc1ccc(-c2ccnc3nc(Cc4cc(F)cc(F)c4)nn23)c(F)c1	?	40µM*	i	-7%
O=C(CCC1CCCN(C(CO)CO)C1)N1CCN(Cc2ccccc2)CC1 (centres undefined)	2%	-4%	i	4%
O=C1[C@@H]2C[C@@H](CN2CC2CC2)Oc2ccccc2N1Cc1cccnc1	-23%[174 µM]	?	i	-17%[70.6 µM]
Cc1cc(F)cc(CN2CCc3nc(C(=O)NCc4ccncc4)oc3CC2)c1	?	?	i	?
CCOC(=O)C1CCCN(C(=O)c2nc3sccn3c2-c2cccnc2)C1 (centres undefined)	-3%	3%	·	·
COc1ccc(C(=O)N2CCN(c3nccc(Nc4ccccc4OC)n3)CC2)cc1	?	40µM*	·	·
CC(=O)NC1(C)CCN(Cc2ccc(-c3cccc(C(F)(F)F)c3)cc2)C1 (centres undefined)	45µM*	50µM*	63µM*	-15%[70.6 µM]
Cc1ccccc1C(=O)N1CCCC(C(=O)N2CCCC(c3nc4ccncc4[nH]3)C2)C1 (centres undefined)	-22%	-1%	·	·
CCN1c2cc(C(=O)Nc3cccc(OC)c3)ccc2C(=O)N2CCCCC21 (centres undefined)	?	45µM*	i	-14%
Cc1nn(-c2ccccc2)c2c1C(C1CC1)N(C1CN(C(=O)c3ccc(C(F)(F)F)cc3)C1)C2=O (centres undefined)	-28%	?	·	·
CC[C@H]1CN(C(=O)Nc2cccc(OC)c2)CC[C@H]1CC(=O)NCc1ccccc1	-30%[174 µM]	-13%[172 µM]	i	-13%[70.6 µM]
Cn1cc(CN2CCNc3cc(Nc4ccccc4)ncc3C2)cn1	?	-60%[172 µM]	28µM*	1%[70.6 µM]
Cc1noc(-c2ccc(OC3CN(C(=O)NCc4ccccc4)C3)cc2)n1	?	?	i	?
CC1CCCN1C(=O)c1cc(-c2cnn(C(C)C)c2)nc2cc(F)ccc12 (centres undefined)	?	-24%	?	-6%
COc1cccc(-c2ccc(CN3CCCC(N[S+](=O)([O-])c4ccc(C)cc4)C3)cc2)c1 (centres undefined)	?	28µM*	·	·
CC(C)c1nc2c(c(-c3ccc(O)cc3)n1)CCN(Cc1ccc(F)cc1)CC2	?	?	i	3%
SMILES	NIH3T3 tox	HEK293 tox	Luciferase inh	hNpr1 antagonist
O=C(NCC1CCCCC1)c1nc2sccn2c1-c1ccccc1	28µM*	?	·	·
O=C(OCc1ccccc1)N1CCOCC12CCN(Cc1ccccc1F)CC2	?	?	i	-5%[70.6 µM]
CCN1c2cc(C(=O)Nc3ccc(OC)c(Cl)c3)ccc2C(=O)N2CCCCC21 (centres undefined)	22µM*	35µM*	i	-26%
CC(C)C[C@@H]1N[C@H](C(=O)NCCCn2ccnc2)Cc2c[nH]c3cccc1c23	?	?	i	2%[70.6 µM]
CNC(=O)c1cc(C2CC2)nc2onc(C3CCCN3C(=O)c3ccc(Cl)cc3)c12 (centres undefined)	-17%	?	·	·
Cc1nnc2ccc(N3CCN(C(=O)NC(C)C)CC3)nn12	-19%[138 µM]	i	·	·
CN(C)c1ccc(C(=O)NC2CCN(c3cc(-c4ccc(Cl)cc4)[nH]n3)C2)cc1 (centres undefined)	?	?	i	-22%
Cc1nc2ccc(C(=O)NCc3cccnc3Oc3ccccc3C)cc2[nH]1	50µM*	?	i	-20%
COc1cc(OC)cc(C(=O)N2CCC3(CC2)NC(=O)N(c2ccc(F)cc2)N3)c1	25µM*	28µM*	i	-26%
Cc1ccccc1OCc1nc(C2CN(C(=O)C(C)c3ccccc3)C2)no1 (centres undefined)	?	?	?	-18%
COc1ccc(-c2nc3ccc(-c4ccc5c(c4)OCO5)cc3o2)c(OC)c1OC	?	?	13µM*	-7%
CO[C@@H]1C[C@@H]2CC(C)(C)OC[C@@]2(O)[C@H]1N1CCN(c2ccc([N+](=O)[O-])cc2)CC1	-31%[46.1 µM]	?	·	·
COc1cc(Cl)ccc1C(=O)NC1CCN(c2cc(-c3ccc(F)cc3)[nH]n2)CC1	35µM*	?	i	-4%
CC1(C(=O)NCCCn2ccnc2)CCc2cnc(NCc3ccccc3)nc21 (centres undefined)	32µM*	-21%[172 µM]	i	4%[70.6 µM]
O=C1NCCCCCCN(C(=O)CCC2CCCC2)[C@H]2C[C@H](c3nc(Cc4ccccc4)no3)C[C@@H]12	?	32µM*	i	-8%
O=C(O)CCC(=O)N1CCC2(Cc3ccccc3N(C(=O)C3CCCC3)C2)C1 (centres undefined)	-5%	i	·	·
COc1ccccc1Nc1ccnc(N2CCCC(C(=O)NCc3ccc(F)c(F)c3)C2)n1 (centres undefined)	13µM*	?	·	·
CN1C(=O)c2cccn2CC1C(=O)Nc1ccc(F)cc1 (centres undefined)	-8%	3%	·	·
CCOc1ccccc1CN1CC[C@H](c2n[nH]c(C)n2)[C@H](NC(=O)C2CCOCC2)C1	i	-22%	i	4%
CC(C)(C)c1ccnc(N[C@H]2CO[C@H]3[C@@H]2OC[C@@H]3NC(=O)CCCC(=O)O)n1	1%[174 µM]	-2%[172 µM]	i	-3%[70.6 µM]
CN(C)CC(=O)N1CCC2(CC1)NCCc1c2[nH]c2ccccc12	?	?	i	5%
O=C(Nc1ccccc1F)N1CCC2(CCC2N2CCOCC2)CC1 (centres undefined)	0%	3%	·	·
O=C(c1ccsc1)N1CCN(c2cc(-c3ccc(Cl)cc3)[nH]n2)CC1	25µM*	?	i	-26%
Cc1cccc(C(=O)NCCc2ncc(C)n2C2CC2)c1	-6%	?	i	1%
O=C(N1CCOc2ccc(CN3CCc4ccccc4C3)cc2C1)C1(c2ccccc2)CC1	?	45µM*	i	?

Compound activity as filed in PubChem.
